Test results: PubChem BioAssay (NCI)
About 83,000 compounds went through this panel and 20% of them were active in at least one assay; those are over-represented in the sample as a whole.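 96-well plates, one dose, 48 hours. Percent growth reported; active if below 10.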 The source made the active and inactive calls.

tested on: SF-539 CNS; experiment: NCI-60 one-dose screen, 48 h (100 = growth as untreated, 0 = no growth, -100 = all killed); settings: 10 µM unless noted

Compound | growth
O=C1c2ccccc2C(=O)c2c(Nc3ccc(CCO)cc3)ccc(O)c21 | 84.8% (inactive)
CCOC(=O)c1c(Cl)c2c(n1Cc1ccc(OC)cc1)-c1oncc1CCC2 | 93.3% (inactive)
Cc1oc2c(c1C(=O)N1CC[C@@H](N)C1)C(=O)c1c(c(O)c3ccccc3c1O)C2=O | 46.9% (inactive)
O=C1c2[nH]cc(CN[C@@H]3CCCN3)c2C(=O)c2c1c(O)c1ccccc1c2O | -94.1% (active)
O=C1C(N2CCOCC2)=Cc2cccc3cccc1c23 | 97.5% (inactive)
COc1ccc(Cn2c(Br)c3c(c2-c2cc(OC)c(OC)c(OC)c2)CCc2sc(N)nc2-3)cc1 | -13.5% (active)
Nc1nc2c(s1)CCc1c-2c(Br)n(Cc2ccccc2)c1Br | 93.4% (inactive)
COC(=O)/C=C1/CCC2C3CCC4=CC(=O)C(Br)CC4(C)C3C(=O)CC12C (stereo not given) | 97.4% (inactive)

tested on: UACC-257 melanoma; experiment: as above; settings: 10 µM unless noted

Compound | growth
O=[N+]([O-])c1cc2c(cc1Br)-c1ccccc1C2 | 98.8% (inactive)
Clc1ccc(Nc2nc(Nc3ccccc3)nc(Nc3ccc(-c4cc(-c5ccc(Cl)cc5)on4)cc3)n2)cc1 | 70.1% (inactive)
Cc1cc(=O)c2c(C)ccc(C)c2[nH]1 | 80.5% (inactive)
Cc1cc(=O)[nH]n1-c1cc(Cl)ccc1N | 89.8% (inactive)
CC(C)OC1=C(Cl)C(=O)c2ccccc2C1=O | 89.6% (inactive)
COc1cccc(C2CC(=O)Nc3cc4c(cc32)OCO4)c1OC (stereo not given) | 99.4% (inactive)
COc1ccccc1CNCCCCCCCCCCCCN1C(=O)c2ccc3c4c(ccc(c24)C1=O)C(=O)N(CCCCCCCCCCCCNCc1ccccc1OC)C3=O | 113% (inactive)
O=C1C=CC(=O)N1CCCCCCCCCCN1C(=O)C=CC1=O | 76.1% (inactive)
Cc1nc2nc(C(F)(F)F)[nH]c2nc1C | 100% (inactive)
Fc1ccccc1Nc1ccc2nnc(-c3ccncc3)n2n1 | 105% (inactive)
NC(=O)c1nc2c([nH]c1=O)CCCC2 | 109% (inactive)
CCN1CCN(C(=S)SCC(=O)Nc2nc3ccc(OC)cc3s2)CC1 | 117% (inactive)
O=C(NCc1cccnc1)c1ccc([N+](=O)[O-])o1 | -7.66% (active)
N#CC1=C(N)Oc2cc(N)ccc2C1c1ccc(F)cc1 (stereo not given) | 95.6% (inactive)
CC1SC(c2cccc(Oc3ccccc3)c2)N(CCc2cccs2)C1=O (stereo not given) | -45.1% (active)
COc1ccc(-c2c(-c3cc4c(c(OC)c3OC)OCO4)noc2N)cc1 | 66.8% (inactive)
c1ccc(-c2n(Cc3ccc4ccccc4n3)c3ccccc3[n+]2Cc2ccc3ccccc3n2)cc1 | -2.75% (active)

Compound | growth
O=S(=O)(Nc1ncccn1)c1ccc(Nc2ccc3nnc(-c4ccncc4)n3n2)cc1 | 103% (inactive)
Oc1ccccc1/C=N/Nc1nc2ccccc2s1 | 58.7% (inactive)
O=C1NC(=S)S/C1=C\c1cccc([N+](=O)[O-])c1 | 88.8% (inactive)
COCCOC1=C(Cl)C(=O)c2ccccc2C1=O | -17.3% (active)
O=C1NC(=O)C(CSc2ccccc2)(c2ccccc2)N1 (stereo not given) | 93.6% (inactive)
Clc1ccccc1Nc1ccc2nnc(-c3ccncc3)n2n1 | 114% (inactive)
COc1cc(CNCCCN2C(=O)c3ccc4c5c(ccc(c35)C2=O)C(=O)N(CCCNCc2cc(OC)c(OC)c(OC)c2)C4=O)cc(OC)c1OC | -93% (active)
O=C1C(OCCOc2ccccc2)=C(OCCOc2ccccc2)C(=O)c2ccccc21 | 14.8% (inactive)
COc1ccc(OC)c(C2C(C#N)=C(N)Oc3cc(O)ccc32)c1 (stereo not given) | 99.9% (inactive)
O=C1c2ccccc2C(=O)c2c(Nc3ccc(CCO)cc3)ccc(O)c21 | 101% (inactive)
CCOC(=O)c1c(Cl)c2c(n1Cc1ccc(OC)cc1)-c1oncc1CCC2 | 96.1% (inactive)
Cc1oc2c(c1C(=O)N1CC[C@@H](N)C1)C(=O)c1c(c(O)c3ccccc3c1O)C2=O | 74.8% (inactive)
O=C1c2[nH]cc(CN[C@@H]3CCCN3)c2C(=O)c2c1c(O)c1ccccc1c2O | -64.9% (active)
O=C1C(N2CCOCC2)=Cc2cccc3cccc1c23 | 101% (inactive)
COc1ccc(Cn2c(Br)c3c(c2-c2cc(OC)c(OC)c(OC)c2)CCc2sc(N)nc2-3)cc1 | 57.5% (inactive)
Nc1nc2c(s1)CCc1c-2c(Br)n(Cc2ccccc2)c1Br | 96.9% (inactive)

tested on: M14 melanoma; experiment: as above; settings: 10 µM unless noted

Compound | growth
O=[N+]([O-])c1cc2c(cc1Br)-c1ccccc1C2 | 78.7% (inactive)
Clc1ccc(Nc2nc(Nc3ccccc3)nc(Nc3ccc(-c4cc(-c5ccc(Cl)cc5)on4)cc3)n2)cc1 | 41.4% (inactive)
Cc1cc(=O)c2c(C)ccc(C)c2[nH]1 | 97.8% (inactive)
Cc1cc(=O)[nH]n1-c1cc(Cl)ccc1N | 99.8% (inactive)
CC(C)OC1=C(Cl)C(=O)c2ccccc2C1=O | 97.8% (inactive)
COc1cccc(C2CC(=O)Nc3cc4c(cc32)OCO4)c1OC (stereo not given) | 115% (inactive)
COc1ccccc1CNCCCCCCCCCCCCN1C(=O)c2ccc3c4c(ccc(c24)C1=O)C(=O)N(CCCCCCCCCCCCNCc1ccccc1OC)C3=O | 80.2% (inactive)
O=C1C=CC(=O)N1CCCCCCCCCCN1C(=O)C=CC1=O | 77.8% (inactive)
Cc1ccc(N=c2nc3sc4c(C)ccc(C)c4n3c(N)c2C#N)cc1 | 102% (inactive)
COc1cc2nc(SCc3cc(OC)c(OC)c(OC)c3)n(-c3ccccc3OC)c(=O)c2cc1OC | 77.1% (inactive)
Cc1nc2nc(C(F)(F)F)[nH]c2nc1C | 105% (inactive)
CC(C)(C)[Si](C)(C)OC1[C@@H](CNC(=O)NC(=O)CCl)O[C@@H](n2cnc3c(N)ncnc32)[C@H]1O[Si](C)(C)C(C)(C)C (stereo not given in full) | 23.3% (inactive)
Fc1ccccc1Nc1ccc2nnc(-c3ccncc3)n2n1 | 104% (inactive)
NC(=O)c1nc2c([nH]c1=O)CCCC2 | 122% (inactive)
CCN1CCN(C(=S)SCC(=O)Nc2nc3ccc(OC)cc3s2)CC1 | 112% (inactive)
O=C(NCc1cccnc1)c1ccc([N+](=O)[O-])o1 | -81.2% (active)
N#CC1=C(N)Oc2cc(N)ccc2C1c1ccc(F)cc1 (stereo not given) | 51.1% (inactive)
O=c1[nH]c(-c2ccncc2)nc2sc3c(c12)CCCCCC3 | 85.3% (inactive)
CC1SC(c2cccc(Oc3ccccc3)c2)N(CCc2cccs2)C1=O (stereo not given) | -74% (active)
COc1ccc(-c2c(-c3cc4c(c(OC)c3OC)OCO4)noc2N)cc1 | 12.6% (inactive)

Compound | growth
c1ccc(-c2n(Cc3ccc4ccccc4n3)c3ccccc3[n+]2Cc2ccc3ccccc3n2)cc1 | -14.9% (active)
O=S(=O)(Nc1ncccn1)c1ccc(Nc2ccc3nnc(-c4ccncc4)n3n2)cc1 | 97.7% (inactive)
CC(=O)c1cc(C)c(OC(=O)c2ccccc2)c(C)c1 | 105% (inactive)
Oc1ccccc1/C=N/Nc1nc2ccccc2s1 | 56.6% (inactive)
O=C1NC(=S)S/C1=C\c1cccc([N+](=O)[O-])c1 | 97.4% (inactive)
COCCOC1=C(Cl)C(=O)c2ccccc2C1=O | 40.1% (inactive)
O=C1NC(=O)C(CSc2ccccc2)(c2ccccc2)N1 (stereo not given) | 105% (inactive)
Clc1ccccc1Nc1ccc2nnc(-c3ccncc3)n2n1 | 112% (inactive)
COc1cc(CNCCCN2C(=O)c3ccc4c5c(ccc(c35)C2=O)C(=O)N(CCCNCc2cc(OC)c(OC)c(OC)c2)C4=O)cc(OC)c1OC | -89.8% (active)
O=C1C(OCCOc2ccccc2)=C(OCCOc2ccccc2)C(=O)c2ccccc21 | 51.4% (inactive)
COc1ccc(OC)c(C2C(C#N)=C(N)Oc3cc(O)ccc32)c1 (stereo not given) | 100% (inactive)
O=C1c2ccccc2C(=O)c2c(Nc3ccc(CCO)cc3)ccc(O)c21 | 80.3% (inactive)
CCOC(=O)c1c(Cl)c2c(n1Cc1ccc(OC)cc1)-c1oncc1CCC2 | 108% (inactive)
Cc1oc2c(c1C(=O)N1CC[C@@H](N)C1)C(=O)c1c(c(O)c3ccccc3c1O)C2=O | 38.8% (inactive)
O=C1c2[nH]cc(CN[C@@H]3CCCN3)c2C(=O)c2c1c(O)c1ccccc1c2O | -72.8% (active)
O=C1C(N2CCOCC2)=Cc2cccc3cccc1c23 | 104% (inactive)
COc1ccc(Cn2c(Br)c3c(c2-c2cc(OC)c(OC)c(OC)c2)CCc2sc(N)nc2-3)cc1 | 12% (inactive)
Nc1nc2c(s1)CCc1c-2c(Br)n(Cc2ccccc2)c1Br | 91.8% (inactive)
COC(=O)/C=C1/CCC2C3CCC4=CC(=O)C(Br)CC4(C)C3C(=O)CC12C (stereo not given) | 59.9% (inactive)
